Test results reported in PubChem BioAssay AID598 (SRMLSC, 2007).
Hit rate of the full screen: of about 85,000 compounds, about 5,100 (6%) were called active.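 The calls were made as follows: active = viability at or below 40%; inactive = viability above 40%.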 The sample as a whole holds a higher share of actives than the screen did.

Experiment: H69AR cell viability reduction – human, 86K library, primary screen (AID 598);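 also: multidrug resistant small cell line overexpressing MRP-1 efflux transporter; 100% = mean luminescence of untreated control wells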
Conditions: H69AR lung tumor viability, ATP luminescence, 72 h; at 10 µM; active compounds read low

SMILES | viability
O=C(Nc1ccc(-c2nnc(-c3ccccc3)o2)cc1)C1CCCO1 (stereo unspecified) | 86% (inactive)
Cc1c(Br)cc(C(=O)N2CCCCCC2)c(C)c1C | 85.9% (inactive)
COc1ccc(NC(=O)c2ccc(OC)cc2)cc1 | 105% (inactive)
CCC(O)CNc1nc(-n2nc(C)cc2C)nc2sc3c(c12)CC(C)(C)OC3 (stereo unspecified) | 44.6% (inactive)
CSc1ncccc1C(=O)OCC(=O)N1CCOCC1 | 96% (inactive)
C=C1c2cc(CC)ccc2NC(=O)N1c1ccc(C)cc1 | 91.4% (inactive)
COc1ccccc1-n1c(CNC(=O)c2ccccc2)nnc1SCC(=O)Nc1nnc(C)s1 | 108% (inactive)
NC(=O)c1sc2nc3c(c(-c4ccccc4)c2c1N)CCC3 | 73.2% (inactive)
CC(C)CCNc1nc(N2CCCC2)c2c(c1C#N)CCN(C)C2 | 1.84% (active)
COc1cc(OC)nc(NC(=O)CCl)n1 | 98.7% (inactive)
CCCCNC(=O)CCNC(=O)c1ccc(C(C)(C)C)cc1 | 102% (inactive)
COC(=O)C1=C(Nc2ccc(C)cc2)C=C(C)C(C(=O)OC)C1c1ccc(F)cc1 (stereo unspecified) | 12.1% (active)
O=C(Cn1nc(C(F)(F)F)c2c1CCC2)NCc1ccc(F)cc1 | 104% (inactive)
CS(=O)(=O)n1nc(-c2ccccc2)nc1NCc1ccco1 | 96.7% (inactive)
OC(CN1C2=NCCCN2c2ccccc21)c1ccc(Br)cc1 (stereo unspecified) | 86.5% (inactive)
Cc1ccc(-n2ncc3c(=O)n(-c4ccc(C)c(C)c4)c(-c4ccco4)nc32)cc1 | 31.3% (active)
CCN(CC(=O)NC1CCS(=O)(=O)C1)c1nc(-c2cccnc2)nc2ccccc12 (stereo unspecified) | 89.7% (inactive)
COC(=O)C1=C(Nc2ccc(OC)cc2)C=C(C)C(C(=O)OC)C1c1ccc(C)cc1 (stereo unspecified) | 55.6% (inactive)
CCOC(=O)C1CCCN(C(=O)CN(c2ccc(OC)cc2)S(=O)(=O)c2c(C)noc2C)C1 (stereo unspecified) | 78.5% (inactive)
c1ccc(-c2nc(NCc3ccco3)c3ccccc3n2)cc1 | 87.9% (inactive)
Cc1ccc(CN(N=Nc2nonc2N)c2nonc2N)c(C)c1 | 79.6% (inactive)
COc1cc2c(cc1OC)C(C(C)C)=NC(C)(C)C2 | 88.9% (inactive)
COc1ccc(C(C#N)N2N=C(C)CC2(C)C)cc1 (stereo unspecified) | 104% (inactive)

SMILES | viability
CCCCCCc1cc2cc(-c3nnc(-c4ccccc4)o3)c(=O)oc2cc1O | 9.42% (active)
CC(C)C[C@@H](N)c1nnc(SCC(=O)c2ccc(Cl)cc2)o1 | 86.9% (inactive)
COC(=O)c1ccc(/C=N\n2c(C)nnc2C)cc1 | 99.6% (inactive)
O=C(Nc1cc(N2CCOCC2)ncn1)NC1(C(F)(F)F)Oc2ccc(Cl)cc2O1 (stereo unspecified) | 29.6% (active)
CCN1CCN(c2c(Cl)cccc2NC(=O)c2ccc(Br)o2)CC1 | 90.5% (inactive)
CN(C)S(=O)(=O)c1cccc(C(=O)Nc2cccnc2)c1 | 89.9% (inactive)
CSc1nc(C)cc(SC(C(C)=O)C(=O)Nc2ccccc2)n1 (stereo unspecified) | 100% (inactive)
O=C(CSc1nnc(-c2cccs2)n1Cc1ccccc1)N1CCc2ccccc2C1 | 29.9% (active)
CCOc1ccc(C2C(C(=O)O)c3ccccc3C(=O)N2CCN2CCOCC2)cc1 (stereo unspecified) | 85.1% (inactive)
COc1cccc(NC(=O)CN2CCN(c3nc(-c4cccc(OC)c4)cs3)CC2)c1 | 93.2% (inactive)
COc1cc(OC)cc(-c2cc3nc(C4CCN(C(=O)OC(C)(C)C)CC4)cc(=O)n3[nH]2)c1 | 106% (inactive)
CCn1c(=O)cc(O)c2ccccc21 | 83.1% (inactive)
COc1ccc(C2C(C(=O)N3CCN(c4ccc(OC)cc4)CC3)c3ccccc3C(=O)N2C)cc1 (stereo unspecified) | 32.2% (active)
CCOC(=O)C1CCN(C(=O)COc2cc(C)c(Br)c(C)c2)CC1 | 35.3% (active)
CCC1(C)Cc2c(sc3[nH]c(=S)n(Cc4ccccc4)c(=O)c23)CO1 (stereo unspecified) | 25% (active)
O=C(Cn1c(-c2cscn2)nc2ccccc21)Nc1ccc(Cl)cc1 | 72.9% (inactive)
CCOC(=O)c1cnc(SCC(=O)Nc2ccccc2C(=O)OC)nc1N | 87.2% (inactive)
CCOC(=O)c1c(C)oc2ccc(OCC(=O)N(CC)CC)cc12 | 38.9% (active)
Cc1ccc(S(=O)(=O)N2CC(=O)Nc3ccccc32)cc1C | 102% (inactive)
Cc1cc(NC(=O)CCC(=O)N(CC(=O)NCC2CCCO2)c2ccccc2C)no1 (stereo unspecified) | 100% (inactive)
COC(=O)C1=C(C(=O)OC)C2(OC1c1ccc(Br)cc1)C(=O)c1ccccc1C2=O (stereo unspecified) | 106% (inactive)
Cn1c(=O)c2cn(-c3cccc4ccccc34)cc2n(C)c1=O | 47.3% (inactive)
O=C(N/N=C/C=C/c1ccccc1)C1CC1(c1ccccc1)c1ccccc1 (stereo unspecified) | 98.1% (inactive)

SMILES | viability
COc1cc(-c2nc(-c3ccncc3)no2)cc(OC)c1OC | 88.6% (inactive)
O=C(c1cccc(F)c1)N1CCC(O)(c2cccnc2)CC1 | 88.1% (inactive)
Cn1c(SCC(=O)N2CCCc3ccccc32)nc2ccccc2c1=O | 62.9% (inactive)
Cc1cccc(N2CCN(S(=O)(=O)c3ccc4[nH]c(=O)c(=O)[nH]c4c3)CC2C)c1 (stereo unspecified) | 98.9% (inactive)
CCCCn1c(SCc2ncc(-c3ccccc3)o2)nc2cc(S(N)(=O)=O)ccc21 | 14% (active)
CC(C)C(=O)N1c2ccccc2NC2=C(C(=O)CCC2)C1c1ccc(N(C)C)cc1 (stereo unspecified) | 74.9% (inactive)
CC(C)NC(=O)CSc1nnc(COc2ccccc2Cl)o1 | 106% (inactive)
O=C(CC(O)(C(F)(F)F)C(F)(F)F)Nc1ccc(Cl)c(Cl)c1 | 1.49% (active)
CCCCOc1ccc(N(CC(=O)NCC2CCCO2)C(=O)CCC(=O)Nc2cc(C)ccn2)cc1 (stereo unspecified) | 102% (inactive)
CC(C)c1ccc(OCC(O)Cn2cnc3ccccc32)cc1 (stereo unspecified) | 82.6% (inactive)
CCOC(=O)C1=C(CSc2nccn2C)NC(=O)NC1c1ccc(OC)cc1 (stereo unspecified) | 82.8% (inactive)
O=C1c2ccccc2C(=O)N1CCCc1nc(-c2ccccc2)no1 | 95.5% (inactive)
Cc1c(NC(=O)c2coc(=O)c(Br)c2)c(=O)n(-c2ccccc2)n1C | 2.66% (active)
CCN(c1ccccc1)S(=O)(=O)c1cccc(C(=O)O)c1 | 103% (inactive)
CCn1c(CNC(=O)c2ccccc2)nnc1SCC(=O)N1CCN(c2ccccc2)CC1 | 90.4% (inactive)
Cc1ccc(S(=O)(=O)NC(=O)N2CCCC(C)(C)C2)cc1 | 91% (inactive)
O=C(Nc1ccc2ccccc2c1)Nc1ccc2snnc2c1 | 7.33% (active)
C=CCn1c(SCc2c(C)noc2C)nc2sc3c(c2c1=O)CCC(C)C3 (stereo unspecified) | 29.4% (active)
Cn1c(-c2sc3cc(C(F)(F)F)cnc3c2-c2ccccc2)n[nH]c1=S | 92.5% (inactive)
O=C(CSCc1ccccc1)N1CCc2ccccc21 | 84.8% (inactive)
Cc1ccc2c(c1)N(CC(=O)N(Cc1ccccn1)Cc1ccco1)C(=O)C(C(C)C)O2 (stereo unspecified) | 35% (active)
COc1ccc(C(=O)NN(C)c2nc(-c3ccccc3)cc(C)c2S(C)(=O)=O)cc1 | 85% (inactive)
CCCCc1nnc(NC(=O)CSc2nc(C)cc(=O)[nH]2)s1 | 92.2% (inactive)

SMILES | viability
Cc1cccc(-c2noc(-c3ccc(F)cc3)n2)c1 | 91.5% (inactive)
c1ccc(Nc2nc(-c3ccncc3)cs2)nc1 | 86.7% (inactive)
CCOc1ccc(N(CC(=O)OC)S(=O)(=O)c2c(C)noc2C)cc1 | 96.6% (inactive)
CCN(CC)S(=O)(=O)c1ccc2c3c(cccc13)C(=O)S2 | 69% (inactive)
Cc1noc(COc2ccccc2OCc2onc(C)c2Cl)c1Cl | 93.3% (inactive)
CCC/C(O)=C1\C(=O)CC(C)(C)CC1=Nc1ccccc1OC | 28.2% (active)
CC1=C(C(=O)Nc2ccccc2)C(c2ccco2)C(C#N)=C(SCC(N)=O)N1 (stereo unspecified) | 91% (inactive)
Cc1cccc(NC(=O)CSc2nnc(NC(=O)CN3CCOCC3)s2)c1 | 79.3% (inactive)
Cc1cccc(N2CCN(C(=O)C3CCN(S(=O)(=O)c4cnc[nH]4)CC3)CC2)c1C | 93.6% (inactive)
COc1ccc(C(=O)N2CC3(C)CC2CC(C)(C)C3)cc1OC (stereo unspecified) | 88.7% (inactive)
CCOc1cc(NC(=O)c2cnccn2)c(OCC)cc1NC(=O)c1ccc(C)cc1 | 110% (inactive)
CC1(C)CCc2nc(SCc3ccccc3)c(C#N)cc2C1 | 81.4% (inactive)
Cc1c(-c2ccccc2)nc(N)c(C#N)c1-c1cccs1 | 77% (inactive)
O=C(Nc1nnc(C2CC2)s1)c1ccccn1 | 81% (inactive)
COc1ccc(NC(=O)CCN2CCCC2)c(OC)c1 | 94.6% (inactive)
COc1cccc(OCC(=O)Nc2ccccc2C(N)=O)c1 | 85.5% (inactive)
CCc1ccc2c(c1)C1(NN=C(c3ccccc3)S1)C(=O)N2 (stereo unspecified) | 15.2% (active)
C=C(C)COc1ccc(-c2n[nH]c(C)c2-c2ccccc2OC)c(O)c1 | 39.9% (active)
O=S1(=O)C=C(SCCN2CCCC2)c2ccccc21 | 74.3% (inactive)
Cc1cccc(NC(=O)CN2C(=O)CNC2=O)c1 | 91.7% (inactive)
CCOc1cc(/C=N/O)cc(Br)c1OC | 90.5% (inactive)
Cn1cc(S(=O)(=O)N2CCN(c3ccc(F)cc3)CC2)c(=O)n(C)c1=O | 91.4% (inactive)
